The campaign covered roughly 100,000 compounds. About 770 (0.77%) were called active. This excerpt belongs to a sample that is enriched for actives. Values without a mark were called inactive. No stated cut-off is given here; in the data, active means inhibition above about 50%; inactive means the rest.
Target: Gag-Pol polyprotein (Human immunodeficiency virus type 1 group M subtype B (isolate HXB2)) (UniProt P04585)
Assay: RNase H inhibition, HIV 1 Gag Pol polyprotein, FRET biochemical assay, screening (AID 372)
Conditions: HIV-1 RT RNase H, FRET RNA/DNA substrate fluorescence; at 10 µM; hits give high values

Row | SMILES | inhibition
1 | CCOC(=O)C1=C(C)N=c2s/c(=C\c3ccc(OCc4cccc5ccccc45)c(OC)c3)c(=O)n2C1c1ccc(OC)cc1 (configuration not stated) | 14%
2 | COc1cccc(N/C=C(\C#N)c2nc(-c3ccc(O)c(OC)c3)cs2)c1 | 13%
3 | CCC(C(=O)Nc1cc(Cl)ccc1OC)c1ccccc1 (configuration not stated) | 29%
4 | Nc1ccc(-c2ccc(N3C(=O)c4cccc5c(C(=O)c6ccccc6)ccc(c45)C3=O)cc2)cc1 | 51% (active)
5 | O=C1N=C(N2CCN(c3ccccc3)CC2)S/C1=C\c1ccc(OCc2ccccc2)cc1 | 1%
6 | COc1ccc(-c2nn(-c3ccccc3)cc2/C=N/NS(=O)(=O)c2ccccc2)cc1 | 15%
7 | Nc1c(S(=O)(=O)O)cc(S(=O)(=O)O)c2cccc(O)c12 | 23%
8 | O=C1NC(=S)N(c2cccc(Cl)c2Cl)C(=O)/C1=C/c1ccco1 | 58% (active)
9 | CCOC(=O)c1c(NC(=O)c2cc(OC)c(OC)c(OC)c2)sc(C(=O)Nc2ccc(OC)cc2OC)c1C | 15%
10 | COc1cc([N+](=O)[O-])ccc1NC(=S)NC(=O)/C=C/c1ccccc1 | 12%
11 | O=C(/C=C/c1ccco1)Nc1nc2ccc(Br)cc2s1 | 59% (active)
12 | O=Cc1ccc(-c2ccc(OC(F)(F)F)cc2)o1 | 7%
13 | O=C(Nc1nc(-c2ccc([N+](=O)[O-])cc2)cs1)c1ccc(Cl)cc1 | 32%
14 | CCc1cc(CC)c(Cc2c(CC)cc(CC)c(/C=N/NC(N)=O)c2CC)c(CC)c1/C=N/NC(N)=O | 50% (active)
15 | O=C1/C(=C/c2ccc(O)c(O)c2)SC(=S)N1c1cccc(F)c1 | 84% (active)
16 | CC(C)(C)c1ccc(S(=O)(=O)Nc2ccc(-c3ccc(NS(=O)(=O)c4ccc(C(C)(C)C)cc4)c(Cl)c3)cc2Cl)cc1 | 23%
17 | NC1=NC(=O)/C(=C/c2ccc(OC(=O)c3cccc([N+](=O)[O-])c3)cc2)S1 | 51% (active)
18 | Cc1sc(NC(=O)/C=C/c2ccc(Cl)cc2Cl)c(C(N)=O)c1C | 26%
19 | O=C(Nc1ccc(-c2nc3ccccc3o2)cc1)c1cccs1 | 5%
20 | O=C(/C=C/c1ccco1)Nc1nc(-c2ccc(Br)cc2)cs1 | 15%
21 | O=C(N/N=C\c1cc(Br)ccc1O)c1cnccn1 | 7%
22 | CCCCSc1nnc(-c2ccc(Cl)cc2Cl)o1 | 3%
23 | N#Cc1c(SCC(=O)c2ccc(Cl)cc2)nc2c(c1-c1ccco1)CCCC2 | 12%
24 | O=C(O)c1cccc(-c2ccc(/C=C3\SC(=S)N(c4ccc([N+](=O)[O-])cc4)C3=O)o2)c1 | 12%
25 | COC(=N)/C(C#N)=C/c1c(O)n(-c2c(Cl)cccc2Cl)c2ccccc12 | 1%

Row | SMILES | inhibition
26 | CCOc1ccc(C(=O)NC(=S)Nc2ccc([N+](=O)[O-])cc2OC)cc1Cl | 50% (active)
27 | CN(c1ccc(C(=O)Nc2cc(Cl)cc(Cl)c2)cc1)S(=O)(=O)c1ccccc1 | 8%
28 | COc1ccc2oc(=O)c(C(=O)Nc3ccccc3)cc2c1 | 6%
29 | NC(N)=NS(=O)(=O)c1ccc(NC(=S)NC(=O)/C=C/c2ccc(Br)cc2)cc1 | 19%
30 | Cc1ccc(NC(=O)C2CC(=O)N(c3ccc(Br)cc3)C2)cc1Cl (configuration not stated) | 5%
31 | CCc1nnc(NC(=O)CCCOc2ccc(Cl)cc2C)s1 | 12%
32 | Cc1ccc(C(=O)NC(=S)Nc2ccc3oc(-c4ccc(Cl)cc4)nc3c2)cc1C | 8%
33 | O=C(COc1ccccc1)Nc1ccccc1C(=O)Nc1ccc(C(=O)O)cc1 | 1%
34 | CCOc1ccc(N2C(=O)NC(=O)/C(=C/c3cccc4ccccc34)C2=O)cc1 | 73% (active)
35 | CCOC(=O)c1ccc(N2C(=O)C3C(C2=O)C2(c4ccccc4)C(=O)C3(c3ccccc3)C(c3ccc(OC)cc3)=C2c2ccc(OC)cc2)cc1 (configuration not stated) | 44%
36 | O=C(COc1cc(O)c2c(=O)cc(-c3ccccc3)oc2c1)c1ccccc1 | 3%
37 | CC(=O)Nc1ccc(NC(=O)c2cccc3ccccc23)cc1 | 32%
38 | COc1cccc(/C=N\NC(=O)CNc2ccccc2C)c1 | 5%
39 | O=C1c2ccc(Oc3ccc([N+](=O)[O-])cc3)cc2C(=O)N1c1nc2ccccc2s1 | 11%
40 | COc1ccc(N2C(=O)/C(=C/c3cn(Cc4ccccc4)c4ccccc34)C(=O)NC2=S)cc1 | 15%
41 | O=C(NC(=S)Nc1ccc2oc(-c3cccc(Cl)c3)nc2c1)c1ccc(F)cc1 | 18%
42 | CCN1C(=O)/C(=C2\SC(=S)N(c3ccc(Br)cc3)C2=O)c2ccccc21 | 57% (active)
43 | O=C(NC(=S)Nc1ccc(O)c(-c2nc3ccccc3s2)c1)c1ccc(F)cc1 | 46%
44 | N#Cc1cnn(-c2ccc3ccccc3c2)c1N | 5%
45 | Cc1cccc(OCC(=O)Nc2ccccc2C(C)C)c1C | 8%
46 | CCC(C)c1ccc(NC(=S)NC(=O)c2ccc(OC)c(Br)c2)cc1 (configuration not stated) | 9%
47 | O=[N+]([O-])c1ccc(C2Nc3c(cccc3[N+](=O)[O-])C3C=CCC32)cc1 (configuration not stated) | 35%
48 | CC(C)(C)N(Cc1ccccc1)C(=O)CCN1C(=O)/C(=C\c2cccs2)SC1=S | 12%
49 | C=CCN1C(=O)/C(=C/c2ccc(N(C)C)cc2)SC1=S | 17%
50 | O=C(c1ccc([N+](=O)[O-])cc1[N+](=O)[O-])N1CCN(C(c2ccccc2)c2ccccc2)CC1 | 2%

Row | SMILES | inhibition
51 | NNC(=O)COc1cccc2ccccc12 | 1%
52 | Cc1ccc(-c2nc(NC(=O)c3cccc(F)c3)sc2-c2ccccc2)cc1 | 16%
53 | O=C(Nc1ccc(Cl)cc1)O/N=C\c1ccc(Br)cc1 | 29%
54 | N#C/C(=C\c1ccc(-c2ccc([N+](=O)[O-])cc2Br)o1)C(N)=O | 22%
55 | CC(=O)c1cccc(NC(=O)/C(=C/c2ccc(Br)cc2)NC(=O)c2ccccc2)c1 | 6%
56 | NC(=O)c1c(NC(=O)c2ccc(S(=O)(=O)N3CCCCC3)cc2)sc2c1CCCC2 | 53% (active)
57 | CCN(CC)c1ccc(N=Cc2c[nH]c3ccccc23)cc1 | 4%
58 | O=C(Nc1ccc(NC(=O)c2cccs2)cc1)c1ccccc1 | 5%
59 | Cc1ccc(OCCOc2cccc(/C=C3\SC(=S)NC3=O)c2)c(C)c1 | 40%
60 | COc1ccc([N+](=O)[O-])cc1N(CC(O)CN1CCCCC1)S(=O)(=O)c1ccc(C)cc1 (configuration not stated) | 12%
61 | COc1ccc(CNC(=O)c2ccc(Cl)c(Cl)c2)cc1 | 8%
62 | COc1ccc(N2C(=O)/C(=C/c3ccc(O)c(OC)c3)SC2=S)cc1 | 26%
63 | C=C(C)c1cccc(C(C)(C)NC(=O)NCc2ccccn2)c1 | 0%
64 | COc1ccc(C(=O)Nc2ccc(-c3nc4cc(C)c(C)cc4o3)cc2)cc1Cl | 51% (active)
65 | COc1cc(C=O)ccc1OCCOc1cccc(Oc2ccccc2)c1 | 21%
66 | COc1ccc(C(=O)NC(=S)Nc2nc(-c3cccc([N+](=O)[O-])c3)cs2)cc1Cl | 54% (active)
67 | CC(=O)N(c1ccccc1)C1CC(C)Nc2ccccc21 (configuration not stated) | 1%
68 | COC(=O)C1=C(C(=O)OC)SC(=C2C(=S)C(C)(C)N(C(=O)/C=C/c3ccc(OC)cc3)c3ccc(C)cc32)S1 | 22%
69 | Cc1ccc2oc(-c3ccc(NC(=O)c4ccc5ccccc5c4)cc3)nc2c1 | 52% (active)
70 | Cc1cc(NC(=O)c2ccc(-c3ccc(Cl)cc3)o2)ccc1NC(=O)c1ccco1 | 11%
71 | O=C1NC(=S)N(c2ccc(Cl)cc2)C(=O)/C1=C/c1cccn1-c1ccccc1 | 4%
72 | O=C(Nc1ccc2oc(-c3cc(Br)ccc3Cl)nc2c1)c1ccccc1 | 29%
73 | O=C1NC(=S)NC(=O)C1=Cc1ccc(OCc2cccc3ccccc23)c(Br)c1 | 54% (active)
74 | NC(=O)C1CCN(C2CC(=O)N(c3ccc(Cl)cc3)C2=O)CC1 (configuration not stated) | 12%
75 | Cc1cc(/C=N/NC(N)=S)c(C)n1-c1ccc(Cl)cc1 | 23%

Row | SMILES | inhibition
76 | Cc1ccnc(NS(=O)(=O)Cc2ccccc2)c1 | 3%
77 | O=C1C(N2CCOCC2)=C/C(=N\S(=O)(=O)c2ccc(Cl)cc2)c2ccccc21 | 61% (active)
78 | Cc1ccc(Oc2ccc3noc4c3c2C(=O)c2ccccc2-4)cc1 | 8%
79 | CCOCCOC(=O)C1=C(C)N(CC)C(=O)NC1c1ccc([N+](=O)[O-])cc1 (configuration not stated) | 0%
80 | CCOC(=O)CC1(c2ccccc2)SC(NC(C)=O)=NN1C(C)=O (configuration not stated) | 0%
81 | N#CC1=C(N)OC2=C(C(=O)CC(c3ccccc3)C2)C1c1cccc(F)c1 (configuration not stated) | 11%
82 | Cc1cc(=O)[nH]c(N/N=C/c2ccc(O)cc2)n1 | 2%
83 | O=C1NC(=S)N(c2ccc(Br)cc2)C(=O)/C1=C/C=C/c1ccco1 | 16%
84 | CC(=O)N(C1=C(Cl)C(=O)c2ccccc2C1=O)c1ccc(Cl)cc1 | 32%
85 | CC(c1ccccc1)C1CC(=O)N(c2ccc(I)cc2)C1=O (configuration not stated) | 54% (active)
86 | CC(=O)Oc1ccc(/C=C2/N=C(c3cccc([N+](=O)[O-])c3)OC2=O)cc1 | 14%
87 | O=c1oc2ccc(O)c(-c3ccccc3Cl)c2s1 | 2%
88 | Cc1ccc(-c2nc3ccccc3s2)cc1NC(=O)COc1ccc(Cl)cc1 | 69% (active)
89 | Oc1cc(-c2ccccc2)c2c(c1)C1CCCCC1(N1CCOCC1)O2 (configuration not stated) | 0%
90 | CCCCNCCCCCCOc1ccc(Cl)cc1Cl | 10%
91 | COc1ccc(C2/C(=C(/O)c3ccc(Cl)cc3)C(=O)C(=O)N2CCCC(=O)O)cc1 (configuration not stated) | 4%
92 | O=[N+]([O-])c1ccc(N2CCOCC2)cc1Sc1cccc2cccnc12 | 24%
93 | CCN(CC)C(=O)C(=O)N/N=C/c1ccco1 | 5%
94 | CC1=NN(c2ccc(S(N)(=O)=O)cc2)C(=O)/C1=C\c1ccc(-c2cccc(Cl)c2C)o1 | 67% (active)
95 | Cc1cc2c(c(=O)o1)C(c1cccs1)C(C#N)=C(N)O2 (configuration not stated) | 4%
96 | Cc1no[n+]([O-])c1COc1ccc(/C=C2\NC(=S)NC2=O)cc1 | 4%
97 | O=C(NC(=S)Nc1ccc(O)c(-c2nc3ccccc3s2)c1)c1cccs1 | 19%
